Experimental data: PubChem BioAssay AID624396 (The Scripps Research Institute Molecular Screening Center, 2012)
Calls of active or inactive are those of the source.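 Rule for the calls: active = over 15% of cells apoptotic at 25 µM, or half-maximal dose of 10 µM or lower; inactive = the rest.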

Test system: BCL2 1863
Assay: pro-apoptotic nuclear morphology in cancer cells – imaging, DAPI staining, cell line panel, probe, mechanism study for MCL1-BIM inhibitor project, late-stage follow-up (AID 624396)
Details: at 25 µM, hits give high values

Compound: CCN1CCN(C(c2ccc(C(F)(F)F)cc2)c2ccc3cccnc3c2O)CC1 (stereo unspecified)
- apoptosis: 21% (active)
